Tau fibril FP: tau fibrillization inhibition (FP). K18 P301L tau heparin fibrillization, Alexa594 FP, 6 h. Potency, µM (titrated, usually from 57.7 µM), for the others: at the top dose activity, negative = inhibition, most hits filed as inhibitors. hit rate 0.39% among 280,000. AID 1468; note: nearly all actives have a fitted effect of over 55% in size
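Read-out: fluorescence polarization of Alexa 594-labeled tau (0.24 uM), 555 nm excitation, 632 nm emission. Mixtures held 15 uM unlabeled K18 P301L, compound and 20 uM heparin, pH 7 acetate buffer, incubated 6 hr at 37 C.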
Tau fluor counter: counter-screen for tau fibril formation inhibitors; tau K18 P301L Alexa594 fluorescence, heparin fibrillization; Potency, µM (series often up to 57.7 µM), inactives show at the top dose activity change, negative = decrease; hit rate 0.93% among 280,000; AID 1463; note: nearly all actives have a fitted effect of over 55% in size
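Human tau K18 P301L (15 uM unlabeled, 0.24 uM Alexa 594-labeled) in 100 mM sodium acetate pH 7 with 20 uM heparin, 6 hr at 37 C. ThT 30 uM added, 1 hr ambient; Alexa 594 FP and total fluorescence read at 555/632 nm.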
HPGD block: HPGD (human) dehydrogenase inhibition. P15428. Potency, µM, inactives show at the top dose activity change, negative = inhibition, most hits filed as inhibitors. hit rate 4.3% among 150,000. purified HPGD, NADH fluorescence kinetic, PGE2 substrate; active = well fitted inhibition curve with a large enough effect, not every such curve was filed as active; inconclusive = small, poorly fitted or top-dose-only effect, or another doubt; inactive = no such curve, though single readings can be large or run the other way
Target sequence (P15428 whole entry, looked up): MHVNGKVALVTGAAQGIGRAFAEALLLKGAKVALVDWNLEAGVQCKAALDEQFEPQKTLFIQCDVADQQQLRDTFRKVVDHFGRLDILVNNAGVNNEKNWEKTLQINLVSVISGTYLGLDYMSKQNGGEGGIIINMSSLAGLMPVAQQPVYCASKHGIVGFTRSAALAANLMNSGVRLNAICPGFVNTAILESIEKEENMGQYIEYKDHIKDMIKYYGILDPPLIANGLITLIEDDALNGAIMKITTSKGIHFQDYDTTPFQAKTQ
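20 nM HPGD preincubated 15 min at room temperature with compound in 50 mM Tris-HCl pH 8, 0.01% Tween 20. Started with 1 mM NAD+ and 30 uM prostaglandin E2; NADH fluorescence (360/450 nm) read 5 times over 30-s intervals, last minus first.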
ALDH1A1 block: ALDH1A1 (human) enzyme inhibition; P00352; Purified ALDH1A1, NADH fluorescence, propionaldehyde substrate; Potency, µM (top dose mostly 75.3 µM), for inactives: at the highest dose activity, negative = inhibition, actives largely listed as inhibitors; hit rate 7.3% among 220,000; active = well fitted inhibition curve with a large enough effect, not every such curve was filed as active; inconclusive = small, poorly fitted or top-dose-only effect, or another doubt; inactive = no such curve, though single readings can be large or run the other way;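 note: plate controls were no enzyme wells and a reference inhibitor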
NPSR antag: neuropeptide S receptor (human) antagonism, cAMP. CHO-NPSR cells, cAMP TR-FRET, antagonist mode. hit rate 1% among 220,000. Potency, µM (doses to about 38.3 µM), without a hit: top-dose activity change, negative = inhibition, most hits filed as inhibitors. Q6W5P4; note: nearly all actives have a fitted effect of over 50% in size
Target sequence (Q6W5P4 whole entry, looked up): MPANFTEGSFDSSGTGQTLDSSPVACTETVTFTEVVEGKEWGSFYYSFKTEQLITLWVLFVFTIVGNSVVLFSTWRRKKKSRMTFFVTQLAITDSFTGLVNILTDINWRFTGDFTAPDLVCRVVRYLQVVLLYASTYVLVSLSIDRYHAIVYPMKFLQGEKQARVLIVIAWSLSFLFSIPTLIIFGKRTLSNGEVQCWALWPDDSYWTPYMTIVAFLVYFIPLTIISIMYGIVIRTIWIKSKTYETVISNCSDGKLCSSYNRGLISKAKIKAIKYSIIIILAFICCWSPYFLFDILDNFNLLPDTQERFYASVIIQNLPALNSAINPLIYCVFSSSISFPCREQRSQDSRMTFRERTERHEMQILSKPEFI
Tau fibril ThT: tau fibrillization inhibition (ThT binding). recombinant tau K18 P301L (four-repeat tau fragment), heparin-induced fibrillization, ThT fluorescence. Potency, µM (highest dose often 57.4 µM), inactives show at the top dose activity, negative = inhibition, hits mostly inhibitors. hit rate 2.1% among 270,000; note: nearly all actives have a fitted effect of over 55% in size
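Aggregation was driven by heparin (20 uM final) acting on recombinant tau […] bearing P301L in 100 mM sodium acetate pH 7; fibrils were detected with Thioflavin T.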
The depositor's hits bear a star; ? = inconclusive; . = not tested or not shown; ! = a repeat was not active; [ ] = another dose, or the depositor's remark. Most compounds without a hit are left out; they make up all but 9.5% or so of the library. Unless noted, calls come from the whole dose curve; as a rule, active = well fitted curve in the direction sought with a large enough effect; inconclusive = small, poorly fitted or top-dose-only effect, or another doubt; inactive = no such curve, though single readings can be large; an effect the other way counts as inactive or inconclusive. Unless noted, % is set by controls: 0 for no effect and ±100 for the full control effect; potency is the fitted concentration of half-maximal effect.

SMILES	Tau fibril FP	Tau fluor counter	HPGD block	ALDH1A1 block	NPSR antag	Tau fibril ThT
COc1ccc2c(c1)CC(C(=O)NCCN1CCN(c3cccc(C)c3C)CC1)CO2 (stereo not given)	2%	-20%	.	.	.	?
N#Cc1cccc(NC(=O)COC(=O)c2ccccc2Sc2ccccc2C#N)c1	16µM*	?	.	-1%	?	14%
COc1ccc(C(C)=O)cc1CSc1nc2cc(C(=O)O)ccc2c(=O)n1Cc1ccccc1	-6%	6%	?	20µM*	-47%	-6%
CCOCCCn1c(SCc2nc3sc(C(=O)O)c(C)c3c(=O)[nH]2)nnc1-c1ccc(Cl)cc1	1%	7%	.	?	1%	5%
COc1ccc(/C=N/Nc2nc(-c3cccc(S(=O)(=O)N4CCCC4)c3)cs2)cc1OC	10%	?	?	?	-6%	?
CCOc1ccc(-c2cc(CCCC(=O)NCCc3ccc(OCC)c(OCC)c3)no2)cc1	-6%	-15%	.	.	.	?
N#Cc1c(NC(=O)c2ccncc2)sc2c1CCC2	0%	-18%	-22%	10µM*	-20%[46.1 µM]	?
Cc1[nH]n(C(N)=S)c(=O)c1C(c1ccccc1)C(C#N)C#N (stereo not given)	-7%	-21%	-9%	32µM*	-13%[46.1 µM]	?
CCOC(=O)/C=C(\C)N1N=C(c2ccccc2)CC1c1ccccc1 (stereo not given)	2%	-10%	.	1µM*	-33%	-10%
COc1ccc(C(=O)[C@H](Br)[C@H](Br)C(=O)O)cc1	.	.	-13%	0.28µM*	.	.
CCOC(=O)c1ccc(NC(=S)NC2CCCC2)cc1	?	?	-1%	1%	9%	-15%
Cc1ccc(NC(=O)c2c(NC(=O)C(F)(F)F)sc3c2CCCCC3)cc1	10%	?	.	.	.	14µM*
CCN(CC)S(=O)(=O)c1ccc(-c2nnc(SCC(=O)c3ccc(OC)cc3)o2)cc1	-15%	0%	-7%	0.35µM*	17%[46.1 µM]	1%
N#Cc1c(NC(=O)c2nc3ncccn3n2)sc2c1CCCCC2	2%	-16%	-15%	?	-6%[46.1 µM]	?
COc1ccccc1NC(=O)CNC(=O)c1ccccc1C	-2%	12%	20µM*	-11%	12%[46.1 µM]	7%
O=C1c2c([N+](=O)[O-])cc([N+](=O)[O-])cc2S(=O)N1Cc1ccccc1 (stereo not given)	?	-27%	.	3.5µM*	13%	32µM*
Cc1ccccc1NC(=O)c1sc2nc3n(c(=O)c2c1C)CCC3	?	4.5µM*[quencher]	.	.	.	-6%
COc1ccccc1N1CCN(CCn2c(=O)c3c(c4ccccc4n3C)n(C)c2=O)CC1	?	1%	.	15%	.	?
c1cc(CSSCc2ccncc2)ccn1	.	.	-14%	4µM*	.	.
COc1ccc(Nc2cc(C)c3ccc(O)cc3n2)cc1	3%	?	.	.	-13%	.
Cc1ccc(CNC(=O)c2cn(C)c3ccc(S(=O)(=O)N(C)C4CCCCC4)cc3c2=O)cc1	-1%	-26%	.	.	.	-7%
COC(=O)c1c(-c2cccs2)csc1NC(=O)c1ccc(C)cc1	?	-25%	.	.	.	32µM*
Fc1cccc2sc(Nc3nc4c(F)cccc4s3)nc12	-3%	-15%	?	?	-52%	-6%
COc1ccccc1CNC(=O)CCS(=O)(=O)c1ccc2c(c1)oc(=O)n2C	-12%	-1%	.	.	.	4%
CCOc1ccc(C2C(C(=O)c3ccco3)=C(O)C(=O)N2Cc2cccnc2)cc1OC (stereo not given)	-8%	-7%	-16%	25µM*	-4%[46.1 µM]	-14%
SMILES	Tau fibril FP	Tau fluor counter	HPGD block	ALDH1A1 block	NPSR antag	Tau fibril ThT
Cc1cccc(-n2ncc3c(Nc4ccc(Oc5ccc(Cl)cc5)cc4)ncnc32)c1	13µM*	4µM*[quencher]	.	.	.	8%
CCOC(=O)c1c(C)oc2c(CC(=O)c3ccccc3)c(Cl)c(O)c(O)c12	-3%	-14%	7.1µM*	-1%	-33%	-13%
CCc1cc2ccc(C)cc2nc1SCC(=O)NNC(=O)c1ccco1	-6%	-1%	0%	4µM*	-5%	-10%
N#Cc1c(NC(=O)c2cnn3cccnc23)sc2c1CCCC2	-4%	0%	.	13µM*	-5%	-17%
O=C(CSc1nc2c(sc3ccccc32)c(=O)n1Cc1ccco1)NCC1CCCO1 (stereo not given)	2%	6%	5%	18µM*	-13%[46.1 µM]	-6%
C[C@@]1(C(NC(=O)c2ccc(-c3ccccc3)cc2)c2ccc(Cl)cc2)C[C@H]1C1CCCCC1 (stereo not given in full)	-5%	-6%	-15%	2%	.	-10%
CCOC(=O)c1sc(NC(C)=O)c(C(=O)OCC)c1C	0%	-4%	-12%	?	-14%[46.1 µM]	2%
COc1cccc(-n2nc(-c3ccnn3-c3ccc(C)cc3)c(=O)n(C)c2=O)c1	1%	-8%	-24%	40µM*	-1%[46.1 µM]	-5%
COC(=O)c1ccc(C(NC(=O)OCc2ccccc2)/C(=C/[C@@H](C)C(=O)N(C)C)c2cccnc2)cc1 (stereo not given in full)	0%	-4%	0%	-2%	.	1%
Cc1ccc(OCCCN2C(=O)C(=O)c3cccc(C)c32)cc1	3%	-12%	18µM*	0.071µM*	-10%[46.1 µM]	?
Cc1ccccc1CSCC(=O)NCc1ccco1	2%	7%	11µM*	16µM*	-11%	9%
CCC(=O)c1ccc(OCc2ccc(C(=O)OC)o2)c(OC)c1	2%	-1%	22µM*	?	-20%[46.1 µM]	-18%
O=C(c1c[nH]c(C(=O)C(Cl)(Cl)Cl)c1)c1ccccc1Br	2%	9%	.	1.8µM*	-2%	5%
Cc1cc2c(ncn2Cc2ccccc2)c([N+](=O)[O-])c1C	1%	-1%	20µM*	?	-14%[46.1 µM]	5%
COc1ccccc1NCC(=O)N/N=C(\C)c1ccc(Br)s1	3%	-23%	-6%	-14%	-19%	-10%
O=C(CCc1ccccc1)NNC(=O)c1cccc(F)c1	-1%	-6%	.	6%	13%	-3%
CCn1c(=O)c2c(cnn2C)c2ccccc21	-4%	-4%	32µM*	9%	-9%[46.1 µM]	-19%
CCOc1cccc(=O)c2c(C)n(-c3ccc(C(=O)O)cc3)c(C)c12	-9%	-10%	.	4%	45%	?
CN(Cc1ccccc1)C(=O)C1CCC(CNS(=O)(=O)c2cccc3cccnc23)CC1 (stereo not given)	-8%	-17%	.	.	?	-17%
O=C1CN(C(=O)CNCc2ccc(Cl)cc2)c2ccccc2N1	-6%	-8%	.	13µM*	-1%	-14%
Cc1cnc(NC(=O)c2ccc3c(c2)C(=O)N(Cc2ccco2)C3=O)s1	-8%	-7%	-8%	?	1%[46.1 µM]	-18%
